{"source": "PubChem BioAssay AID1209", "about": "(Sanford-Burnham Center for Chemical Genomics, 2008)", "note": "Screen size: about 190,000 compounds; about 810 (0.43%) were called active. This is one part of a sample in which actives are shown more often than they occur. A number with no mark means an inactive call. Rule as the data show it: active = inhibition above about 50%; inactive = the rest.", "data": [{"biological_target": "Mannose-6-phosphate isomerase (Homo sapiens) (UniProt P34949)", "sequence (P34949 whole entry, looked up)": "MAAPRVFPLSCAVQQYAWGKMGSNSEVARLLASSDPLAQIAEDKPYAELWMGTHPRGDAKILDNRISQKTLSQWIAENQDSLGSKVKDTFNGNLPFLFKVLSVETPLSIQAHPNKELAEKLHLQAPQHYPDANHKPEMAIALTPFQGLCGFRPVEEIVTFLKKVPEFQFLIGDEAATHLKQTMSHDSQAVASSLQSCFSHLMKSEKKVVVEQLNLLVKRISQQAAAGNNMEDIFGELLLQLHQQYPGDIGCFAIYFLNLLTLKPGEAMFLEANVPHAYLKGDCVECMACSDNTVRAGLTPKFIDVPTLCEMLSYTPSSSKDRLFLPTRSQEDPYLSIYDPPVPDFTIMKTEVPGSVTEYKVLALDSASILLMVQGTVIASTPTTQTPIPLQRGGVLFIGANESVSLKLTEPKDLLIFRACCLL", "experiment": "MPI enzyme activity inhibition – biochemical, fluorescence intensity, coupled assay, primary screen (AID 1209);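 also: plate controls were DMSO vehicle for no effect and wells lacking substrate for full effect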", "conditions": "purified PMI enzyme, at 20 µM, stronger effect = higher value", "values": [{"molecule": "Nc1ccc2nn(-c3ccccc3)nc2c1", "inhibition": "35.7%"}, {"molecule": "CC(NC(=O)C(=O)N/N=C\\c1cccc([N+](=O)[O-])c1)c1ccccc1", "note": "(stereo not drawn)", "inhibition": "10.5%"}, {"molecule": "Cc1cccc(NC(=O)C(=O)NCCc2c[nH]c3ccccc23)c1C", "inhibition": "12.5%"}, {"molecule": "C/C(=N\\N=C(N)N)c1cccc(Cl)c1", "inhibition": "11.7%"}, {"molecule": "Cc1cc(C)c(S(=O)(=O)Nc2ccc3[nH]c(=O)[nH]c3c2)c(C)c1", "inhibition": "4.4%"}, {"molecule": "Cc1ccc(C(=O)Nc2ccc(N3CCN(S(C)(=O)=O)CC3)cc2)cc1", "inhibition": "0.4%"}, {"molecule": "CCOC(=O)c1cc(-c2ccccc2)sc1NC(=O)c1ccc(OC)c(OC)c1", "inhibition": "42.1%"}, {"molecule": "COc1cccc(NC(=O)c2cccnc2)c1", "inhibition": "8.6%"}, {"molecule": "COc1ccc(C2(c3ccc(OC(C)=O)cc3OC(C)=O)CC(c3ccccc3)NC(=S)N2)cc1", "note": "(stereo not drawn)", "inhibition": "63.8% (active)"}, {"molecule": "Cc1cc(C(=O)O)c(S(C)(=O)=O)s1", "inhibition": "-0.9%"}, {"molecule": "Cc1ccc2c(c1)C(=O)CCN2", "inhibition": "-1.2%"}, {"molecule": "Cc1nn(CC(=O)Nc2nccs2)c(C)c1[N+](=O)[O-]", "inhibition": "-3.9%"}, {"molecule": "CCOC(=O)c1c(C2COc3ccccc3O2)csc1NC(=O)c1ccco1", "note": "(stereo not drawn)", "inhibition": "55.5% (active)"}, {"molecule": "CN(C(=O)CS(=O)(=O)c1cn(CC(=O)N2CCOCC2)c2ccccc12)c1ccccc1", "inhibition": "-4.3%"}, {"molecule": "Cc1ccc(-c2cc(-c3ccccc3)nc(Cl)n2)cc1", "inhibition": "16.6%"}, {"molecule": "O=C(O)CCC(=O)NNC(=O)CCC(=O)Nc1ccccc1", "inhibition": "13.6%"}, {"molecule": "O=C(Cc1csc(N2CCOCC2)n1)N/N=C/c1ccc(Cl)cc1Cl", "inhibition": "4.7%"}, {"molecule": "CCc1ccc(NC(=S)Nc2ccc(S(=O)(=O)Nc3ncccn3)cc2)cc1", "inhibition": "-1.7%"}, {"molecule": "Cc1cccc(NCc2ccc(O)c3ncccc23)c1", "inhibition": "42.5%"}, {"molecule": "CCNc1nc(NCC)nc(N/N=C/c2ccc(O)c(O)c2)n1", "inhibition": "61.4% (active)"}, {"molecule": "O=c1c2ccccc2oc2nc(-c3ccco3)n(-c3ccccc3)c(=O)c12", "inhibition": "1.3%"}, {"molecule": "COC(=O)c1cccc(-n2[nH]nnc2=S)c1", "inhibition": "64.8% (active)"}, {"molecule": "COc1cc(OC)c(Cl)cc1N", "inhibition": "9.7%"}, {"molecule": "CCOC(=O)c1c(N)sc(C(=O)OCCOC)c1C", "inhibition": "51% (active)"}, {"molecule": "CC(C)Sc1nc2ncnc(N)c2[nH]1", "inhibition": "-8.9%"}, {"molecule": "COc1ccccc1OCCOCCOc1ccc(C)cc1Br", "inhibition": "11.4%"}, {"molecule": "Cc1ccc(S(=O)(=O)NCCOc2nc(N(C)C)nc(N3CCOCC3)n2)cc1", "inhibition": "16.3%"}, {"molecule": "COc1cccc(CNC(=O)C(c2ccc(Cl)cc2)C(C)C)c1", "note": "(stereo not drawn)", "inhibition": "10.2%"}]}]}
